Measured values from PubChem BioAssay.
The source made the active and inactive calls.

Key:
Albumin (Bos taurus) = Albumin (Bos taurus) (UniProt P02769); experiment: compounds binding labelled BSA control protein – biochemical, small-molecule microarray, Alexa647 label, 635/667 nm fluorescence, artefact control for SMM control protein annotation, profiling panel (AID 1118); conditions: BSA-A647 binding, fluorescence 635 nm, higher = more signal;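 further: score merges 667 nm emission intensity and signal-to-noise per printed compound spot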
[1] = probe aXIP binding to arrayed compounds – biochemical, NeuroSMM set, 635/667 nm fluorescence, primary screen (AID 1119); conditions: small-molecule microarray, higher = more signal, called active from +8 up or from −8 down;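 further: probe is the protein aXip251-270 applied at 1 µg/mL to compound-printed slides; binding of probe to printed compounds measured as 667 nm fluorescence plus signal to noise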
[2] = probe aNOTCH3 binding on compound microarray – biochemical, small-molecule microarray, 635/667 nm fluorescence, primary screen (AID 1120); conditions: higher = more signal;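 further: probe is a biotin-tagged antibody raised against NOTCH3 rather than NOTCH3 protein; score merges spot fluorescence near 667 nm with spot signal to noise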
[3] = probe aNOTCH2 binding on compound microarray – biochemical, small-molecule microarray, 635/667 nm fluorescence, primary screen (AID 1121); conditions: higher = more signal;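 further: score merges feature fluorescence read at 667 nm with its signal to noise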
[4] = molecular target: Carbonic anhydrase 2 (Homo sapiens) (UniProt P00918); experiment: compounds binding carbonic anhydrase 2 – biochemical, small-molecule microarray, Alexa647-labelled CAII, profiling panel (AID 1122); conditions: CAII-A647 binding fluorescence, higher = more signal
[5] = COS7 lysate on small-molecule microarray, probe aHis, 635 nm (AID 1123); conditions: COS7 cell lysate, fluorescence, higher = more signal;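 further: z-score combines 667nm fluorescence intensity with signal-to-noise per printed compound spot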
[6] = probe aLAP1 signal on lysate-treated microarray – cell lysate, small-molecule microarray, COS7 lysate, primary screen (AID 1124); conditions: probe aLAP1, fluorescence, higher = more signal;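 further: lysate comes from COS7 cells expressing LAP1 and is applied at 0.3 µg/mL; score merges spot fluorescence near 667 nm with signal-to-noise over triplicate slides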
Sam68 (KHDRBS1) = experiment: compounds binding KHDRBS1 protein – biochemical, small-molecule microarray, 635 nm fluorescence, primary screen (AID 1125); conditions: higher = more signal;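 further: score merges 667 nm channel intensity with signal to noise over triplicate slides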
[7] = system: Chordin-like protein 2 (CHRDL2); experiment: compounds binding chordin-like 2 – biochemical, small-molecule microarray, 635 nm fluorescence, primary screen (AID 1126); conditions: fluorescence 635 nm, higher = more signal;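 further: printed compound slides probed with Chrdl2 protein at 4 µg/mL for 1 h at 4 C; score merges 667 nm emission intensity with signal to noise over three replicate slides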
[8] = molecular target: Concanavalin-A (Canavalia ensiformis) (UniProt P02866); experiment: compounds binding concanavalin A lectin – biochemical, small-molecule microarray, Alexa647 label, 635 nm, artefact control for SMM control protein annotation, primary screen (AID 1127); conditions: ConA-A647 binding fluorescence, higher = more signal;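 further: z combines 667 nm emission intensity with signal-to-noise across three replicate slides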
Chain of Concanavalin-A (Canavalia ensiformis) (P02866 whole entry, looked up): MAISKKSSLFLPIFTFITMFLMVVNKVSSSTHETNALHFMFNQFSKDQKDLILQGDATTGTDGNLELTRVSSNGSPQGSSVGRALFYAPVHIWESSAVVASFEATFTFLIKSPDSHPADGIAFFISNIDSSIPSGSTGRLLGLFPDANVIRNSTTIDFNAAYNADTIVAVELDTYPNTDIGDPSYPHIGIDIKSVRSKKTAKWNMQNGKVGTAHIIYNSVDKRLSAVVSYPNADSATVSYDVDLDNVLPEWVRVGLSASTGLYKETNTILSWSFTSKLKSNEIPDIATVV

Chain of Albumin (Bos taurus) (P02769 whole entry, looked up): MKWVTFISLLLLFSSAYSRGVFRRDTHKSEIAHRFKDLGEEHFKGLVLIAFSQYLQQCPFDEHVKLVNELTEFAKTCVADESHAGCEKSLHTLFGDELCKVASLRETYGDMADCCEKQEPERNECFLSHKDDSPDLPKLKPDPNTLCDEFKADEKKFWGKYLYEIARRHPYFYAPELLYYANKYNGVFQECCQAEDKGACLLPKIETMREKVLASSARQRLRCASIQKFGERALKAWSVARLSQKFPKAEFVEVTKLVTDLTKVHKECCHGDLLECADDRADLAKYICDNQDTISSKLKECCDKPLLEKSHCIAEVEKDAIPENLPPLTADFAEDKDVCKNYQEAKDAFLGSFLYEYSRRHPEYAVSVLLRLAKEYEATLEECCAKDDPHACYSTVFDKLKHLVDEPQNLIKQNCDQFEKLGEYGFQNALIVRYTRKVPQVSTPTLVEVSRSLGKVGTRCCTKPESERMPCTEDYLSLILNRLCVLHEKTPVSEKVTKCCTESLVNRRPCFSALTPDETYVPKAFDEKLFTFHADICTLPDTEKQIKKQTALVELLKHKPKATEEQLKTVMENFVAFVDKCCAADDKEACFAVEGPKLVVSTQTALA

Row | Structure (SMILES) | composite z-score (Albumin (Bos taurus)) | composite Z-score [1] | composite z-score [2] | composite z-score [3] | composite z-score [4] | composite z-score [5] | composite z-score [6] | composite z-score (Sam68 (KHDRBS1)) | composite z-score [7] | composite z-score [8]
1 | C=C[C@H](CO)NS(=O)(=O)c1ccc(Br)cc1 | 0.158 | 0.058 (inactive) | 0.234 | -0.127 | -0.0876 | 1 | 0.117 | 0.562 | 0.704 | 0.549
2 | COCCOC(=O)N1C(=O)[C@@]2(c3cc(C#CCNC(N)=O)ccc31)[C@H](C(=O)Nc1nc3ccccc3s1)[C@H]1C(=O)O[C@H](c3ccccc3)[C@H](c3ccccc3)N1[C@@H]2c1ccc(OCCO)cc1 | -0.28 | -0.335 (inactive) | 0.0952 | 0.0949 | 0.382 | 0.481 | 0.422 | 1.1 | 1.34 | 0.994
3 | O=C1O[C@H](c2ccccc2)[C@H](c2ccccc2)N2[C@H]1[C@@H](C(=O)N1CCCCCCC1)[C@]1(C(=O)Nc3ccc(C#CC4=CCCCC4)cc31)[C@H]2c1ccc(OCCO)cc1 | 0.833 | 7.2 (inactive) | 2.11 | 1.05 | 0.837 | 3.66 | 1.3 | 1.25 | 1.48 | 1.15
4 | CO[C@H]1O[C@H](CO)[C@@H](OC(=O)Nc2ccc(C(F)(F)F)cc2)[C@H](OC(=O)Nc2ccc3c(c2)OCO3)[C@@H]1OC(=O)Nc1ccc2c(c1)OCO2 | 0.835 | -0.279 (inactive) | 0.149 | -0.164 | 0.238 | 1.83 | 0.579 | 1.33 | 0.0643 | 1.14
5 | O=C1C[C@@](C(=O)NCCN2CCOCC2)(c2ccc([N+](=O)[O-])cc2)[C@@H](c2ccc(CO)cc2)N1CC12CC3CC(CC(C3)C1)C2 | 0.0577 | 0.0308 (inactive) | 0.0208 | -0.084 | 0.548 | 2.53 | 0.0978 | 1.29 | 0.901 | 0.926
6 | NC(=O)NCC#Cc1ccc2c(c1)[C@]1(C(=O)N2)[C@H](c2ccc(O)cc2)N2[C@H](c3ccccc3)[C@H](c3ccccc3)OC(=O)[C@H]2[C@@H]1C(=O)O | 0.43 | 0.619 (inactive) | -0.725 | -0.281 | 0.241 | 0.547 | -0.0085 | -0.0756 | -1.43 | 0.411
7 | CC1CC/C=C\[C@H]2OC34C=CCN(Cc5ccccc5)C(=O)[C@H]3N(CCCO)C(=O)[C@@H]4C2C(=O)O1 (stereo not given in full) | -0.0908 | -0.422 (inactive) | -0.437 | -0.155 | 0.861 | -0.0465 | 1.25 | -0.649 | -0.933 | -0.841
8 | CN1C(=O)C2C=CC(C(O)c3ccccc3)N(N(c3ccccc3)c3ccccc3)C2C1=O (stereo not given) | 0.273 | 0.22 (inactive) | 0.215 | 0.105 | 0.763 | 0.321 | 1.34 | -0.494 | 0.781 | -0.529
9 | O=C1C2C=CC(C(O)CCc3ccccc3)N(Nc3ccccc3F)C2C(=O)N1c1ccccc1 (stereo not given) | 0.955 | -0.585 (inactive) | 0.331 | -0.0677 | 0.755 | 2.69 | 0.185 | 1.22 | -0.47 | 0.893
10 | C=CCNC(=O)[C@@H]1[C@H]2C(=O)O[C@H](c3ccccc3)[C@H](c3ccccc3)N2[C@H](c2ccc(O)cc2)[C@@]12C(=O)Nc1ccc(C#CCNC(N)=O)cc12 | 0.118 | 0.0219 (inactive) | -0.169 | -0.166 | 0.352 | 0.636 | 0.73 | 0.512 | -0.671 | 0.0889
11 | COc1ccc(C(=O)Nc2ccc(CN3C(=O)[C@]4(O[C@H](CCO)[C@@H]([Si](C)(C)c5ccc(OC)cc5)[C@@H]4C)c4ccccc43)cc2)cc1 | 0.357 | 0.377 (inactive) | 0.149 | -0.0891 | 0.283 | 0.417 | -0.337 | 1.22 | 0.531 | 1.09
12 | C=CCOC(=O)[C@H]1[C@@H]2C(=O)O[C@@H](c3ccccc3)[C@@H](c3ccccc3)N2[C@@H](c2ccc(OCCOC(=O)[C@H]3C[C@H]4C(=O)N[C@@H](CCCCNC(C)=O)C(=O)N4[C@H]3c3ccc(O)cc3)cc2)[C@]12C(=O)Nc1ccc(I)cc12 | -0.0312 | 0.745 (inactive) | 0.0876 | -0.147 | 0.253 | 0.837 | 0.0563 | 1.22 | 1.25 | 1.09
13 | COC(=O)[C@@]1(Cc2ccc(OC)cc2)[C@H]2c3cc(C(=O)N4CCCC4)n(Cc4ccc(C)c(F)c4F)c3C[C@H]2CN1C(=O)c1ccccc1 | 1.05 | -0.572 (inactive) | 0.538 | 0.223 | 0.744 | 3.22 | 0.345 | 1.3 | -0.596 | 1.15
14 | COc1cc2c(cc1OC)CN(C(=O)[C@H]1[C@@H]3C(=O)O[C@@H](c4ccccc4)[C@@H](c4ccccc4)N3[C@@H](c3ccc(O)cc3)[C@]13C(=O)Nc1ccccc13)CC2 | -0.134 | 2.52 (inactive) | -0.0672 | 0.0481 | 0.402 | 2.34 | 0.399 | 1.07 | 0.139 | 0.777
15 | COC(=O)[C@H](Cc1ccccc1)N1CC2=C[C@@H](C3CC3)n3c(=O)n(C)c(=O)n3[C@H]2[C@@H]1[C@@H](O)Cc1ccccc1 | 0.503 | 0.133 (inactive) | 0.0562 | -0.115 | 0.298 | 0.653 | 0.0511 | 1.18 | 0.162 | 0.658
16 | CCCC[C@@H]1C[C@H]1[C@@H](NC(=O)c1ccco1)c1ccc(-c2ccccc2)cc1 | 0.0697 | 0.572 (inactive) | 0.0155 | 0.0474 | 0.344 | -0.66 | -0.305 | 0.325 | -0.33 | 0.163
17 | CCN(CC)c1ccc(N2CC=CC34O[C@@H]5C=CCCOC(=O)C5[C@H]3C(=O)N(CCCCCCO)[C@@H]4C2=O)cc1 (stereo not given in full) | 0.254 | 0.469 (inactive) | -0.276 | -0.203 | 0.885 | 2.79 | 1.46 | 0.114 | -0.489 | -0.1
18 | C[N+](C)(C)CCCC[C@@H]1NC(=O)[C@H]2C[C@@H](C(=O)NCCCCCCNC(=O)CS)[C@@H](c3cccc(OCCO)c3)N2C1=O | 0.492 | 3.4 (inactive) | -0.246 | -0.146 | 0.881 | 1.8 | 0.864 | -0.365 | -1.44 | -0.338
19 | CCCCCN1CC=CC23O[C@@H]4C=CCCOC(=O)C4[C@H]2C(=O)N(CCCCCO)[C@@H]3C1=O (stereo not given in full) | 0.337 | 0.0269 (inactive) | -0.213 | -0.142 | 0.846 | 0.718 | 0.57 | -1.22 | -0.17 | -0.406
20 | CN(C)CCCCCCNC(=O)[C@H]1C[C@H]2C(=O)N3CCC[C@H]3C(=O)N2[C@H]1c1ccc(O)cc1 | -0.584 | 0.233 (inactive) | 0.377 | -0.0438 | 0.561 | 2.04 | 0.81 | 1.34 | 1.43 | 1.22
21 | CC1(C)[C@@H]2CC(C(O)C3C=CC4C(=O)N(Cc5ccccc5)C(=O)C4N3n3cnnc3)=C[C@H]1C2 (stereo not given in full) | 0.925 | -0.132 (inactive) | -0.0079 | -0.0866 | 0.651 | 1.39 | 0.641 | 1.34 | 0.371 | 0.39
22 | COC(=O)C(CC#Cc1ccc2c(c1)[C@]1(C(=O)N2)[C@H](c2ccc(OCCO)cc2)N2[C@H](c3ccccc3)[C@H](c3ccccc3)OC(=O)[C@H]2[C@@H]1C(=O)N1CCc2cc(OC)c(OC)cc2C1)C(=O)OC | 0.863 | -0.527 (inactive) | 0.407 | -0.0326 | 0.542 | 2.04 | 0.397 | 1.31 | 0.547 | 1.15
23 | O=C1c2ccccc2[C@](Cc2ccccc2I)(C(=O)NCCN2CCOCC2)[C@H](c2ccc(CO)cc2)N1Cc1ccccc1Cl | 0.517 | 0.322 (inactive) | 0.223 | 0.385 | 0.652 | 1.82 | 0.754 | 1.31 | 0.202 | 1.17
24 | O=C1O[C@@H](c2ccccc2)[C@@H](c2ccccc2)N2[C@@H](c3ccccc3OCCO)[C@]3(C(=O)Nc4ccc(C#CC5=CCCCC5)cc43)[C@@H](C(=O)N3CCCCCCC3)[C@H]12 | 0.407 | 7.47 (inactive) | 2.16 | 1.08 | 1.04 | 4.3 | 1.29 | 1.31 | 1.68 | 1.09
25 | COC(=O)[C@@]1(Cc2ccccc2)[C@H]2c3cc(C(=O)N(C)C)n(Cc4ccsc4Br)c3C[C@H]2CN1C(=O)c1ccccc1 | 0.928 | -0.502 (inactive) | 0.501 | -0.0597 | 0.586 | 2.66 | -0.0415 | 1.21 | -1.03 | 0.883
26 | CC(C)=CCN[C@H](CO)c1ccccc1 | -0.0472 | -0.139 (inactive) | -0.0122 | -0.14 | -0.115 | 0.0524 | -0.021 | -0.127 | 0.218 | 0.0857
27 | COC(=O)[C@@]1(Cc2ccc(OC)cc2)[C@H]2c3cc(C(=O)N(C)C)n(Cc4ccc(S(C)(=O)=O)cc4)c3C[C@H]2CN1C(=O)c1ccccc1 | 0.49 | -0.357 (inactive) | 0.697 | -0.168 | 0.725 | 2.72 | 0.969 | 0.549 | -0.948 | -1.06
